Laboratory results as given in PubChem BioAssay AID463117 (University of Pittsburgh Molecular Library Screening Center, 2010).
The other results are listed elsewhere or left out. Values without a mark were called inactive. The source made the active and inactive calls.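 Rule for the calls: active = mean protection from necroptosis of at least 50% over duplicate tests; inactive = mean protection below 50%.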

Test: rescue of L929 cells from caspase-blocker death – duplicate runs, confirmation (AID 463117);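 note: 0% = cells with zVAD alone and 100% = vehicle cells without zVAD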
Conditions: L929 zVAD-induced necroptosis rescue, ATP luminescence, 24 h; at 10 µM; stronger effect = higher value

Structure (SMILES)	activation (protection from necroptosis)
O=C(CSc1ccc([N+](=O)[O-])cn1)Nc1ccc(N2CCOCC2)c(Cl)c1	3.3%
COc1ccc(-n2cnc3cc(NCc4ccco4)ccc32)cc1	52.9% (active)
Cc1csc(NC(=O)NC2(C(F)(F)F)Oc3ccccc3O2)n1	1.61%
CCN(CC)S(=O)(=O)c1ccc(NC(=O)c2cccnc2Cl)c(NC(=O)c2cccnc2Cl)c1	2.93%
COc1ccc(-c2csc(Nc3ccc(O)cc3)n2)cc1	30.2%
Cn1ccc(NC(=O)Nc2ccc(Cl)cc2)n1	28.3%
Cc1ccc(NC(=O)COc2ccc(-n3ccnc3)cc2)cc1Cl	62.3% (active)
Cc1cc(-n2cnc(-c3cn(C)nc3C)n2)no1	27.6%
Oc1ccc(-c2onc3ccc(Cl)cc23)cc1	11.4%
O=C(COc1cccc(-n2cnnn2)c1)NCCC1=CCCCC1	36.6%
Cc1cc(NC(=O)c2cnn3cccnc23)n(-c2ccccc2)n1	21.5%
Oc1ccc(/C=N/Nc2ccc(C(F)(F)F)cn2)cc1O	83.8% (active)
CC(=O)Nc1cccc(-c2cnc3ccccc3n2)c1	1.04%
Cc1ccccc1NC(=O)CSC1=NCCN1	7.19%
COc1cc(/C=N/Nc2nc3ccccc3s2)ccc1O	75.3% (active)
COc1ccc(Nc2ncc(F)c(N3CCOCC3)n2)cc1	1.91%
OCCCNc1nccc(-c2cc(Nc3cccc(Cl)c3)ncn2)n1	102% (active)
CCOc1ccc(C(=O)Nc2nccs2)cc1[N+](=O)[O-]	1.6%
Cc1cccc(NC(=O)Nc2ccc3c(c2)OCO3)n1	-0.556%
